# Assay results: publication PMC5540273 (PLoS ONE, 2017)
# Values joined by “and” are separate entries in the source; they are usually repeats but may differ in a detail not shown here. Equal entries are not always repeated. Where two headings read alike, the source gives them in different places.
# Columns and labels:
# [1] = tested on: EPHA4; conditions: n = 1
# [2] = tested on: EPHA5; conditions: concentration: 1 μM, replicates: in singlicate; n = 1
# [3] = tested on: EPHA6; conditions: n = 1
# [4] = tested on: EPHA7; conditions: n = 1
# [5] = tested on: EPHA8; conditions: n = 1
# [6] = tested on: EPHB1; conditions: n = 1
# [7] = tested on: EPHB2; conditions: concentration: 1 μM, replicates: in singlicate; n = 1
# [8] = tested on: EPHB3; conditions: n = 1
# [9] = tested on: EPHB4; conditions: n = 1
# [10] = tested on: EPHB6; conditions: n = 1
# [11] = tested on: ERBB2; conditions: n = 1
# [12] = tested on: ERBB3; conditions: concentration: 1 μM, replicates: in singlicate; n = 1
# [13] = tested on: ERBB4; conditions: n = 1
# [14] = tested on: T1, ERK1; conditions: concentration: 1 μM, replicates: in singlicate; n = 1
# T1 construct: gene MAPK3
# [15] = tested on: T2, ERK2; conditions: concentration: 1 μM, replicates: in singlicate; n = 1
# T2 construct: gene MAPK1
# [16] = tested on: T3, ERK3; conditions: n = 1
# T3 construct: gene MAPK6
# [17] = tested on: T4, ERK4; conditions: n = 1
# T4 construct: gene MAPK4
# [18] = tested on: T5, ERK5; conditions: concentration: 1 μM, replicates: in singlicate; n = 1
# T5 construct: gene MAPK7
# [19] = tested on: T6, ERK8; conditions: concentration: 1 μM, replicates: in singlicate; n = 1
# T6 construct: gene MAPK15
# [20] = tested on: ERN1; conditions: n = 1
# [21] = concentration: 1 μM, replicates: in singlicate
# [22] = concentration: 1 μM,replicates: in singlicate, 1 µM
# 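Further: KINOMEscan kinase panel screen.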
smiles,measurement,setting,value
CC(=O)Nc1nc2cnc(Nc3cc(NC(=O)c4cccc(CCC#N)c4)ccc3C)nc2s1,%Inh,[1]; [21],16%
same,%Inh,[2],6%
same,%Inh,[3]; [21],27%
same,%Inh,[4]; [21],10%
same,%Inh,[5]; [21],16%
same,%Inh,[6]; [21],6%
same,%Inh,[7],24%
same,%Inh,[8]; [21],14%
same,%Inh,[9]; [21],19%
same,%Inh,[10]; [21],45%
same,%Inh,[11]; [21],6%
same,%Inh,[12],7%
same,%Inh,[13]; [21],14%
same,%Inh,[14],0%
same,%Inh,[15],21%
same,%Inh,[16]; [21],4%
same,%Inh,[17]; [21],3%
same,%Inh,[18],3%
same,%Inh,[19],0%
same,%Inh,[20]; [21],0%
Cc1cccc(-c2nc(-c3ccc(S(C)(=O)=O)cc3)sc2-c2ccnc(NCCc3ccccc3)c2)c1,%Inh,[1]; [21],0%
same,%Inh,[2],0%
same,%Inh,[3]; [21],15%
same,%Inh,[4]; [21],0%
same,%Inh,[5]; [21],0%
same,%Inh,[6]; [21],0%
same,%Inh,[7],10%
same,%Inh,[8]; [21],0%
same,%Inh,[9]; [21],0%
same,%Inh,[10]; [21],0%
same,%Inh,[11]; [21],0%
same,%Inh,[12],3%
same,%Inh,[13]; [21],0%
same,%Inh,[14],0%
same,%Inh,[15],0%
same,%Inh,[16]; [21],19%
same,%Inh,[17]; [21],7%
same,%Inh,[18],5%
same,%Inh,[19],14%
same,%Inh,[20]; [21],0%
O=C(O)COc1ncnc2cc(-c3ccc4[nH]ncc4c3)sc12,%Inh,[1]; [21],0%
same,%Inh,[2],42%
same,%Inh,[3]; [21],4%
same,%Inh,[4]; [21],0%
same,%Inh,[5]; [21],0%
same,%Inh,[6]; [21],0%
same,%Inh,[7],0%
same,%Inh,[8]; [21],0%
same,%Inh,[9]; [21],7%
same,%Inh,[10]; [21],47%
same,%Inh,[11]; [21],0%
same,%Inh,[12],0%
same,%Inh,[13]; [21],15%
same,%Inh,[14],0%
same,%Inh,[15],24%
same,%Inh,[16]; [21],0%
same,%Inh,[17]; [21],0%
same,%Inh,[18],1%
same,%Inh,[19],3%
same,%Inh,[20]; [21],15%
Cc1ccc(NC(=O)Nc2cccc(Cl)c2)cc1-c1ccc(C(=O)Nc2ccncc2)cc1 [GSK1398468],%Inh,[1]; [21],18%
same,%Inh,[2],0%
same,%Inh,[3]; [21],11%
same,%Inh,[4]; [21],3%
same,%Inh,[5]; [21],38%
same,%Inh,[6]; [21],26%
same,%Inh,[7],15%
same,%Inh,[8]; [21],4%
same,%Inh,[9]; [21],19%
same,%Inh,[10]; [21],0%
same,%Inh,[11]; [21],24%
same,%Inh,[12],0%
same,%Inh,[13]; [21],7%
same,%Inh,[14],0%
same,%Inh,[15],0%
same,%Inh,[16]; [21],7%
same,%Inh,[17]; [21],3%
same,%Inh,[18],0%
same,%Inh,[19],0%
same,%Inh,[20]; [21],0%
CSc1nn2c(=O)cc(N3CCOCC3)nc2n1Cc1cccc(C(F)(F)F)c1C [GSK2363608],%Inh,[1]; [22],2% and 23%
same,%Inh,[2],0%
same,%Inh,[3]; [22],0% and 12%
same,%Inh,[4]; [22],8% and 6%
same,%Inh,[5]; [22],0% and 18%
same,%Inh,[6]; [22],0% and 9%
same,%Inh,[7],0%
same,%Inh,[8]; [22],3% and 28%
same,%Inh,[9]; [22],13% and 17%
same,%Inh,[10]; [22],29% and 12%
same,%Inh,[11]; [22],0% and 10%
same,%Inh,[12],0%
same,%Inh,[13]; [22],28% and 37%
same,%Inh,[14],0%
same,%Inh,[15],0%
same,%Inh,[16]; [22],7% and 0%
same,%Inh,[17]; [22],54% and 22%
same,%Inh,[18],0%
same,%Inh,[19],0%
same,%Inh,[20]; [22],3% and 1%
O=C1NC(=O)C(N2CCc3ccccc32)=C1c1ccccc1Cl [SB-373598],%Inh,[1]; [21],24%
same,%Inh,[2],0%
same,%Inh,[3]; [21],18%
same,%Inh,[4]; [21],18%
same,%Inh,[5]; [21],36%
same,%Inh,[6]; [21],9%
same,%Inh,[7],0%
same,%Inh,[8]; [21],14%
same,%Inh,[9]; [21],20%
same,%Inh,[10]; [21],31%
same,%Inh,[11]; [21],26%
same,%Inh,[12],0%
same,%Inh,[13]; [21],0%
same,%Inh,[14],17%
same,%Inh,[15],0%
same,%Inh,[16]; [21],23%
same,%Inh,[17]; [21],11%
same,%Inh,[18],0%
same,%Inh,[19],0%
same,%Inh,[20]; [21],13%
Cc1cccc(-c2nc(Nc3ccc4[nH]ncc4c3)c3ccccc3n2)n1 [GW857175],%Inh,[1]; [21],0%
same,%Inh,[2],0%
same,%Inh,[3]; [21],0%
same,%Inh,[4]; [21],0%
same,%Inh,[5]; [21],0%
same,%Inh,[6]; [21],11%
same,%Inh,[7],0%
same,%Inh,[8]; [21],0%
same,%Inh,[9]; [21],0%
same,%Inh,[10]; [21],43%
same,%Inh,[11]; [21],0%
same,%Inh,[12],18%
same,%Inh,[13]; [21],0%
same,%Inh,[14],0%
same,%Inh,[15],4%
same,%Inh,[16]; [21],0%
same,%Inh,[17]; [21],9%
same,%Inh,[18],3%
same,%Inh,[19],21%
same,%Inh,[20]; [21],35%
COc1cccc(NC(=O)NC2CCN(c3ccnc(Nc4ccc(F)cc4)n3)C2)c1 (stereo not drawn) [GSK1379721],%Inh,[1]; [21],0%
same,%Inh,[2],0%
same,%Inh,[3]; [21],0%
same,%Inh,[4]; [21],0%
same,%Inh,[5]; [21],3%
same,%Inh,[6]; [21],17%
same,%Inh,[7],0%
same,%Inh,[8]; [21],0%
same,%Inh,[9]; [21],0%
same,%Inh,[10]; [21],33%
same,%Inh,[11]; [21],28%
same,%Inh,[12],0%
same,%Inh,[13]; [21],7%
same,%Inh,[14],0%
same,%Inh,[15],0%
same,%Inh,[16]; [21],0%
same,%Inh,[17]; [21],21%
same,%Inh,[18],0%
same,%Inh,[19],0%
same,%Inh,[20]; [21],19%
Cl.O=C(Nc1cccc(-c2nn3ncccc3c2-c2ccnc(Nc3cccnc3)n2)c1)c1c(F)cccc1F [GSK312879],%Inh,[1]; [21],1%
same,%Inh,[2],0%
same,%Inh,[3]; [21],1%
same,%Inh,[4]; [21],7%
same,%Inh,[5]; [21],27%
same,%Inh,[6]; [21],13%
same,%Inh,[7],0%
same,%Inh,[8]; [21],0%
same,%Inh,[9]; [21],12%
same,%Inh,[10]; [21],10%
same,%Inh,[11]; [21],95.9%
same,%Inh,[12],0%
same,%Inh,[13]; [21],93.2%
same,%Inh,[14],8%
same,%Inh,[15],0%
same,%Inh,[16]; [21],0%
same,%Inh,[17]; [21],16%
same,%Inh,[18],0%
same,%Inh,[19],28%
same,%Inh,[20]; [21],4%
